Reference: PubChem BioAssay (NCI)
The panel holds about 83,000 compounds, 20% with a hit somewhere; the sample as a whole holds those more often.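 Assay: single dose, 48 h. Readout: percent growth (0 = no net growth; negative = cell death). Active: <10.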 Activity calls are given as the source filed them.

Assays:
Test in all cases: NCI-60 one-dose screen, 48 h (100 = growth as untreated, 0 = no growth, -100 = all killed)
Settings in all cases: 10 µM
NCI-H23 lung = test system: NCI-H23 lung
NCI-H226 lung = test system: NCI-H226 lung
NCI-H322M lung = test system: NCI-H322M lung
HOP-62 NSCLC = test system: HOP-62 NSCLC
NCI-H460 lung = test system: NCI-H460 lung
HOP-92 NSCLC = test system: HOP-92 NSCLC
NCI-H522 lung = test system: NCI-H522 lung
A549/ATCC NSCLC = test system: A549/ATCC NSCLC
786-0 renal = test system: 786-0 renal
COLO 205 colon = test system: COLO 205 colon

Measured: growth

COc1csc(/C=N/NC(=O)c2[nH]c3ccc(Br)cc3c2-c2ccccc2)c1
active: NCI-H23 lung 7.1% | NCI-H460 lung -5.74% | NCI-H522 lung -48.5% | 786-0 renal 4.83% | COLO 205 colon -79.9%
inactive: NCI-H226 lung 23.1% | NCI-H322M lung 34.7% | HOP-62 NSCLC 24.9% | HOP-92 NSCLC 49.2% | A549/ATCC NSCLC 13.7%

Brc1ccc(N/N=C/c2c[nH]c3ccccc23)nc1
active: NCI-H460 lung 9% | HOP-92 NSCLC -28.4% | 786-0 renal 0.458%
inactive: NCI-H23 lung 41.1% | NCI-H226 lung 35.5% | NCI-H322M lung 47.6% | HOP-62 NSCLC 32% | NCI-H522 lung 24.9% | A549/ATCC NSCLC 37.7% | COLO 205 colon 48.8%

CS(=O)(=O)Nc1ccc(-c2ccc3c(c2)ncn3-c2ccc(NC(=O)Nc3ccc(Br)cc3)cc2)cc1
active: NCI-H23 lung 3.9% | NCI-H226 lung 9.71% | HOP-62 NSCLC -3.22% | NCI-H460 lung 2.98% | NCI-H522 lung -23.4% | 786-0 renal -13.6% | COLO 205 colon -27.9%
inactive: NCI-H322M lung 15.3% | HOP-92 NSCLC 26.8% | A549/ATCC NSCLC 12.1%

O=C(CNc1nc(-c2ccccc2)cs1)Nc1ccc([N+](=O)[O-])cc1
active: NCI-H23 lung -6.85% | NCI-H322M lung 6.59% | NCI-H522 lung -74.6% | COLO 205 colon -83.3%
inactive: NCI-H226 lung 29.4% | HOP-62 NSCLC 33.3% | NCI-H460 lung 35% | HOP-92 NSCLC 42.8% | A549/ATCC NSCLC 42.8% | 786-0 renal 16%

COc1ccc(C(=O)CSc2nnc(-c3c[nH]c4ccccc34)n2-c2ccccc2)cc1
active: NCI-H226 lung 0.0587% | HOP-62 NSCLC 8.82% | HOP-92 NSCLC 7.9%
inactive: NCI-H23 lung 56.5% | NCI-H322M lung 58.3% | NCI-H460 lung 65.5% | NCI-H522 lung 45.7% | A549/ATCC NSCLC 74% | 786-0 renal 45.2% | COLO 205 colon 84.8%

CO[C@H]1CSS[C@@H]1Cn1nc(-c2ccc(Oc3ccccc3)cc2)c2c(N)ncnc21
inactive: NCI-H23 lung 40.4% | NCI-H226 lung 16.6% | NCI-H322M lung 53.4% | HOP-62 NSCLC 41.3% | NCI-H460 lung 21.1% | HOP-92 NSCLC 20.5% | A549/ATCC NSCLC 22.1% | 786-0 renal 45% | COLO 205 colon 36.1%
active: NCI-H522 lung -13%

COc1cc(-c2nc3cc(Cl)c(Cl)cc3[nH]2)ccc1OCc1nnc(-c2ccc(Br)cc2)o1
active: NCI-H226 lung -46.8% | HOP-62 NSCLC -28.1% | HOP-92 NSCLC -39.6% | NCI-H522 lung 8.01% | 786-0 renal -31%
inactive: NCI-H23 lung 24% | NCI-H322M lung 38.8% | NCI-H460 lung 22.9% | A549/ATCC NSCLC 19.5% | COLO 205 colon 51.4%

CC1(c2ccccc2)NC(=O)N(CC(=O)Nc2ccc(C(=O)/C=C/c3ccccc3)cc2)C1=O (stereo not given)
inactive: NCI-H23 lung 65.5% | NCI-H226 lung 45.7% | NCI-H322M lung 90.2% | HOP-62 NSCLC 85.9% | NCI-H460 lung 69.4% | HOP-92 NSCLC 50.7% | NCI-H522 lung 71.4% | A549/ATCC NSCLC 44.3% | 786-0 renal 42.6% | COLO 205 colon 76.4%

COc1cccc(-c2nn(-c3ccccc3)cc2-c2ccnc(NCCCNC(=O)Nc3ccc(F)cc3)c2)c1
inactive: NCI-H23 lung 17% | NCI-H226 lung 16.4% | NCI-H322M lung 43.7% | NCI-H460 lung 15.2% | A549/ATCC NSCLC 15.1%
active: HOP-62 NSCLC 7.43% | HOP-92 NSCLC -25% | NCI-H522 lung -3.16% | 786-0 renal -11.3% | COLO 205 colon -0.929%

N[C@@H](CSSC[C@H](N)C(=O)Nc1ccc(OCC2CCCC2)cc1)C(=O)Nc1ccc(OCC2CCCC2)cc1
active: NCI-H23 lung -92.9% | NCI-H226 lung -72.5% | NCI-H322M lung -99.5% | HOP-62 NSCLC -90.7% | NCI-H460 lung -77.1% | HOP-92 NSCLC -72.8% | NCI-H522 lung -93.2% | A549/ATCC NSCLC -90.7% | 786-0 renal -59.9% | COLO 205 colon -92.5%

C=C[C@H]1[C@H](O[C@@H]2OC(CO)[C@@H](O)[C@H](O)C2OC(=O)c2c(O)cc(O)cc2-c2cccc(O)c2)OC=C2C(=O)OCC[C@H]21 (stereo not given in full)
inactive: NCI-H23 lung 96.5% | NCI-H226 lung 98.8% | NCI-H322M lung 93.8% | HOP-62 NSCLC 93.6% | NCI-H460 lung 107% | HOP-92 NSCLC 132% | NCI-H522 lung 106% | A549/ATCC NSCLC 95.3% | 786-0 renal 105% | COLO 205 colon 107%

O=C1CCC(N2Cc3cc(NC(=O)COc4ccccc4)ccc3C2=O)C(=O)N1 (stereo not given)
inactive: NCI-H23 lung 101% | NCI-H226 lung 48.1% | NCI-H322M lung 80.3% | HOP-62 NSCLC 65.7% | NCI-H460 lung 113% | NCI-H522 lung 91% | A549/ATCC NSCLC 85% | 786-0 renal 71.8% | COLO 205 colon 74.6%
active: HOP-92 NSCLC -0.508%

Cc1ccc(C(=O)NCCCNc2nc(Nc3ccc(N4CCN(C)CC4)cc3)nc3ccsc23)cc1
inactive: NCI-H23 lung 53.4% | NCI-H226 lung 68.7% | NCI-H322M lung 64.3% | HOP-62 NSCLC 73.7% | NCI-H460 lung 49.2% | HOP-92 NSCLC 27.1% | NCI-H522 lung 73.2% | A549/ATCC NSCLC 54.5% | COLO 205 colon 32.7%
active: 786-0 renal -11.6%

COc1ccc(C(C)=C(c2ccc(OCCCN(C)C)cc2)c2ccc(OCCCN(C)C)cc2)cc1
active: NCI-H23 lung -95.6% | NCI-H226 lung -82.2% | NCI-H322M lung -97.1% | HOP-62 NSCLC -92.2% | NCI-H460 lung -44.2% | HOP-92 NSCLC -74.5% | NCI-H522 lung -92.7% | A549/ATCC NSCLC -92.5% | 786-0 renal -82.6% | COLO 205 colon -90.2%

CN1CCc2c(sc3ncnc(N/N=C/c4cn(-c5ccccc5)nc4-c4ccc(Cl)cc4)c23)C1
inactive: NCI-H226 lung 33.1% | NCI-H322M lung 28.7% | HOP-62 NSCLC 29.8% | HOP-92 NSCLC 45.7% | A549/ATCC NSCLC 26.3% | 786-0 renal 25.3%
active: NCI-H23 lung -20.6% | NCI-H460 lung 1.06% | NCI-H522 lung 3.5% | COLO 205 colon -30.1%

O=C(Nc1ccc(OCc2ccccc2)cc1)Nc1ccc(Cl)c(C(F)(F)F)c1
inactive: 786-0 renal 17.9%
active: NCI-H23 lung -5.44% | NCI-H226 lung -27.7% | NCI-H322M lung 7% | HOP-62 NSCLC 5.97% | NCI-H460 lung 3.69% | HOP-92 NSCLC -38.7% | NCI-H522 lung -20.3% | A549/ATCC NSCLC 5.97% | COLO 205 colon -72.7%

CCOC(=O)CNC(=O)CN(Cc1ccccc1)C(=O)[C@@]1(C)CCC[C@]2(C)[C@H]3C[C@H]4C(C(C)C)=C[C@]3(CC[C@H]21)[C@@H]1C(=O)OC(=O)[C@@H]14
inactive: NCI-H23 lung 46.6% | NCI-H226 lung 71.3% | NCI-H322M lung 106% | HOP-62 NSCLC 82.8% | NCI-H460 lung 61.1% | HOP-92 NSCLC 74.6% | NCI-H522 lung 35.6% | A549/ATCC NSCLC 53.9% | 786-0 renal 84.7% | COLO 205 colon 103%

COc1cccc2nc(Nc3ccc(F)c(NC(=O)c4ccc(CN5CCN(C)CC5)c(C(F)(F)F)c4)c3)ccc12
inactive: NCI-H226 lung 17% | NCI-H322M lung 32.7% | A549/ATCC NSCLC 18.5%
active: NCI-H23 lung -17.8% | HOP-62 NSCLC -36.4% | NCI-H460 lung -68.8% | HOP-92 NSCLC -22.8% | NCI-H522 lung -60.9% | 786-0 renal -66.3% | COLO 205 colon -78.7%

C=C1CCC2C3(C)COC(c4cc(F)cc(F)c4)OC3CCC2(C)C1C/C=C1/C(=O)OCC1O (stereo not given)
active: NCI-H23 lung -39.2% | NCI-H226 lung -20.9% | HOP-62 NSCLC -64.1% | HOP-92 NSCLC -52.4% | NCI-H522 lung -79.8% | A549/ATCC NSCLC 4.7% | 786-0 renal -90.5% | COLO 205 colon -68%
inactive: NCI-H322M lung 24.5% | NCI-H460 lung 13.1%

Cc1ccc(-c2cc(-c3cc4ccccc4nc3Cl)[nH]c(=O)n2)cc1
inactive: NCI-H23 lung 10.1% | NCI-H322M lung 32.1% | A549/ATCC NSCLC 35.5% | COLO 205 colon 24.7%
active: NCI-H226 lung -8.6% | HOP-62 NSCLC -9.15% | NCI-H460 lung 0.523% | HOP-92 NSCLC 5.62% | NCI-H522 lung -11.7% | 786-0 renal -22.6%

O=C(Nc1cc(Cl)cc(Cl)c1)Nc1cc(Cl)cc(Cl)c1
active: NCI-H23 lung -21.1% | NCI-H226 lung -37.8% | NCI-H322M lung -5.15% | HOP-62 NSCLC -30.3% | NCI-H460 lung -16.2% | HOP-92 NSCLC -33.8% | NCI-H522 lung -36.1% | A549/ATCC NSCLC 1.01% | 786-0 renal -1.4% | COLO 205 colon -98.9%

OCCNc1oc(-c2ccccc2)nc1[P+](c1ccccc1)(c1ccccc1)c1ccccc1
inactive: NCI-H322M lung 55.3% | HOP-62 NSCLC 24.2% | A549/ATCC NSCLC 45.8% | 786-0 renal 21.2%
active: NCI-H23 lung 8.3% | NCI-H226 lung 1.88% | NCI-H460 lung 5.2% | HOP-92 NSCLC -22.6% | NCI-H522 lung 2.33% | COLO 205 colon -52.8%

Cc1ccc(C(C)C)cc1NC(=O)c1ccccc1N(C)C
inactive: NCI-H23 lung 82.4% | NCI-H226 lung 99.3% | NCI-H322M lung 82.7% | HOP-62 NSCLC 97.1% | NCI-H460 lung 102% | HOP-92 NSCLC 73.8% | NCI-H522 lung 78.3% | A549/ATCC NSCLC 82.2% | 786-0 renal 81.7% | COLO 205 colon 105%

COc1cnc2c(c1)C(=O)c1c-2n(CCCNC(C)C)c(=O)c2cc(OC)c(OC)cc12
inactive: NCI-H23 lung 26.9% | NCI-H226 lung 41.4% | NCI-H322M lung 46.5% | HOP-62 NSCLC 16.7% | NCI-H460 lung 16% | HOP-92 NSCLC 60.9% | NCI-H522 lung 41.3% | A549/ATCC NSCLC 46.6% | 786-0 renal 22.9% | COLO 205 colon 39.2%

O=C(Nc1ccc(OCC(=O)c2ccccc2)cc1)Nc1ccc(Cl)c(C(F)(F)F)c1
active: NCI-H226 lung 8.87% | HOP-92 NSCLC -14.5% | NCI-H522 lung -31.7% | COLO 205 colon -3.64%
inactive: NCI-H23 lung 25.4% | NCI-H322M lung 28% | HOP-62 NSCLC 27.9% | NCI-H460 lung 18.4% | A549/ATCC NSCLC 25.4% | 786-0 renal 21%

CCOP(=O)(OCC)O[C@H]1CCC(=O)[C@@H]2[C@H]1[C@H]1C[C@@H]3[C@@]4(C)CCCC(C)(C(=O)OC)[C@@H]4CC[C@@]23C=C1C(C)C (stereo not given in full)
inactive: NCI-H23 lung 50.3% | NCI-H226 lung 48.9% | NCI-H322M lung 102% | HOP-62 NSCLC 76.8% | NCI-H460 lung 66.4% | HOP-92 NSCLC 46.8% | NCI-H522 lung 31.6% | A549/ATCC NSCLC 49.7% | 786-0 renal 63.3% | COLO 205 colon 47.6%
